Only some compounds are listed: those with a hit (about 14% of all), similar ones and a draw of the others.
HCMV inh: inhibitors of human cytomegalovirus; HFF cells, HCMV-luciferase reporter, 72 h; hits give low values; activity change, negative = inhibition, % at 57.5 µM; hit rate 4.5% among 410,000; AID 1259415; in the data active means activity change below about -60%; inconclusive means no clear call, values can overlap the other calls; inactive means above about -39%
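Screen run at 2 compound doses on HFFs infected with reporter HCMV, MOI 1 PFU/cell. Luciferase activity from cell lysates at 72 h post infection gave inhibition relative to buffer-only and Salinomycin wells.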
Sm TGR block: inhibitors of Schistosoma mansoni thioredoxin glutathione reductase | Q962Y6 | purified TGR, DTNB reduction, TNB absorbance 405 nm | Potency, µM (titrated, usually from 114 µM), for the others: at the top dose activity change, negative = inhibition, hits mostly inhibitors | hit rate 3% among 360,000 | AID 485364; further: potency means the concentration at half of the fitted maximal effect; nearly all actives have a fitted effect of over 60% in size
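TGR 20 nM + NADPH 100 uM (dispensed conc.), cpd preinc 15 min RT; start with NADPH (500 uM addition) then DTNB (15 mM addition). Kinetic TNB absorbance, 405 nm filter. Four-parameter Hill fit across titration.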
Pf growth 96h: P. falciparum growth inhibition at 96 hours; P. falciparum luciferase reporter growth, 96 h; Potency, µM (titrated, usually from 28.7 µM), for inactives: top-dose activity change, negative = inhibition, most hits filed as inhibitors; hit rate 6.9% among 320,000; further: potency means the concentration at half of the fitted maximal effect
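Delayed-death screen, second-generation endpoint: infected erythrocytes, 2% hematocrit, 0.05% parasitemia final; 96 hours at 37 C, 5% CO2; luciferase detection reagent; luminescence decrease equals reduced growth.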
Giardia FBPA inh-1: inhibitors of Giardia lamblia fructose-1,6-bisphosphate aldolase; A8B2U2; purified Giardia FBPA; Potency, µM (top dose mostly 59.6 µM), inactives show at the highest dose activity, negative = inhibition, actives largely listed as inhibitors; hit rate 0.71% among 290,000; AID 2451; further: potency means the concentration at half of the fitted maximal effect; nearly all actives have a fitted effect of over 55% in size
Target sequence (A8B2U2 whole entry, looked up): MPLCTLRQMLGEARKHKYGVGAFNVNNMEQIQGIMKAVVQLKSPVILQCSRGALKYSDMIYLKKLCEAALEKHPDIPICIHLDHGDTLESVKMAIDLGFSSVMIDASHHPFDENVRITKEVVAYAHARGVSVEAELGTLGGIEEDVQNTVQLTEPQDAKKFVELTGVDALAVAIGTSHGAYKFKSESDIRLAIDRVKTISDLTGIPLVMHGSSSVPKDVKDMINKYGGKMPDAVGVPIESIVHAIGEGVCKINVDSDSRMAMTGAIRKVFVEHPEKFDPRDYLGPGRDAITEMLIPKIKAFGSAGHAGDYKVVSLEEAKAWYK
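40 nM FBPA preincubated 10 min at RT with compound (up to 57.5 uM final), then substrate plus GAPDH/TPI/NAD/arsenate coupling and diaphorase/resazurin added. Fluorescence read after 20 min at RT, 525/598 nm.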
Pf growth 48h: inhibits P. falciparum growth in the first generation, 48 h; P. falciparum luciferase growth in erythrocytes, 48 h; Potency, µM (titrated, usually from 28.7 µM), for inactives: top-dose activity change, negative = inhibition, hits mostly inhibitors; hit rate 5.9% among 310,000; AID 504832; further: potency means the concentration at half of the fitted maximal effect
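Firefly luciferase activity from engineered P. falciparum reports growth; inhibitors lower the luminescent signal. Cultures contained 2% hematocrit erythrocytes at 0.1% final parasitemia.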
Giardia growth: Giardia lamblia growth inhibition; shares compounds with Giardia FBPA inh-1; Giardia lamblia trophozoite growth inhibition; Potency, µM (top dose mostly 57.5 µM), without a hit: at the top dose activity change, negative = inhibition, most hits filed as inhibitors; hit rate 5% among 1,500; AID 2785;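 further: potency means the concentration at half of the fitted maximal effect; trophozoites exposed to compound for 48 h at 37 °C; nearly all actives have a fitted effect of over 70% in size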
Mammal cell tox: toxic to mammalian cells in Giardia aldolase counter-screen; shares compounds with Giardia FBPA inh-1; hit rate 4% among 1,500; Potency, µM (highest dose often 57.5 µM), without a hit: top-dose viability change, negative = toxicity, actives largely listed as inhibitors; mammalian cell viability counter-screen, qHTS;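 further: Chinese hamster ovary cells used as mammalian cytotoxicity surrogate; viability measured as cellular ATP by luminescence; potency means the concentration at half of the fitted maximal effect; compound exposure lasted 48 h before reading; nearly all actives have a fitted effect of over 60% in size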
Giardia FBPA inh-2: confirmation of Giardia fructose-bisphosphate aldolase inhibitors. shares compounds with Giardia FBPA inh-1. AID 2787. purified Giardia aldolase enzyme activity, qHTS. Potency, µM (doses to about 57.5 µM), inactives show top-dose activity change, negative = inhibition, actives largely listed as inhibitors. hit rate 5% among 1,500; further: potency means the concentration at half of the fitted maximal effect; nearly all actives have a fitted effect of over 45% in size
Rabbit aldolase: rabbit FBP aldolase inhibition by Giardia aldolase hits; shares compounds with Giardia FBPA inh-1; Rabbit muscle FBPA enzyme inhibition, selectivity counter-screen; Potency, µM (series often up to 57.5 µM), for inactives: at the highest dose activity, negative = inhibition, usual class: inhibitors; hit rate 4% among 1,500; further: potency means the concentration at half of the fitted maximal effect; nearly all actives have a fitted effect of over 60% in size
Target sequence (P00883 whole entry, looked up): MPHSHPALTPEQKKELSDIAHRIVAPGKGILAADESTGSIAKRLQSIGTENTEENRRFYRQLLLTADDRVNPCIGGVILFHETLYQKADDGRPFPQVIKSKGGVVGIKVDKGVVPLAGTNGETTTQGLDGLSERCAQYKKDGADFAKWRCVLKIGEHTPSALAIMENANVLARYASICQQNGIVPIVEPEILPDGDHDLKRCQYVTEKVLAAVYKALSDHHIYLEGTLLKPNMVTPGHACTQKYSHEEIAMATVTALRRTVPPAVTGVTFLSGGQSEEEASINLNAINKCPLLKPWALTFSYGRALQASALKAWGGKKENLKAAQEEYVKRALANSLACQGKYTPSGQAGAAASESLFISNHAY
GAPDH coupling: counter-screen for Giardia aldolase inhibitors: GAPDH coupling enzyme | GAPDH coupling enzyme counterscreen, biochemical, qHTS | Potency, µM (highest dose often 57.5 µM), for the others: top-dose activity change, negative = inhibition, usual class: inhibitors | AID 2795 | shares compounds with Giardia FBPA inh-1 | hit rate 6% among 1,500; further: potency means the concentration at half of the fitted maximal effect; nearly all actives have a fitted effect of over 55% in size
An asterisk follows results filed as active; i = inactive; ? = inconclusive; / = not tested or not shown; [ ] = another dose, or the depositor's remark. Unless noted, the call rests on the fitted dose curve; in most records, active means well fitted curve in the direction sought with a large enough effect; inconclusive means small, poorly fitted or top-dose-only effect, or another doubt; inactive means no such curve, though single readings can be large; an effect the other way counts as inactive or inconclusive. On the % scale 0 is the no-effect control and ±100 the full control effect.

SMILES	HCMV inh	Sm TGR block	Pf growth 96h	Giardia FBPA inh-1	Pf growth 48h	Giardia growth	Mammal cell tox	Giardia FBPA inh-2	Rabbit aldolase	GAPDH coupling
COc1ccc(CN2CCN(Cc3ccco3)CC2)cc1OC	-17	-9%	?	13µM*	75%	-6%[10.4 µM]	-6%	0%	8%	8%
CCC(C)[C@H]1CN=C(N)N1CCc1cccc2ccccc12 (some centres undefined)	-36	/	/	/	/	/	/	/	/	/
CC(C)C(OC(=O)CCC(=O)Nc1nccs1)C(=O)NC1CCCCC1 (centres undefined)	?	4%	36%	3%	-7%	/	/	/	/	/
COC(=O)c1c(C)c2c(C)cc3ccccn3c-2c1C(=O)OC	-13	1%	/	-19%	8%	/	/	/	/	/
O=[N+]([O-])c1ccc2[nH]c(O)c(N=NC3CCS(=O)(=O)C3)c2c1 (centres undefined)	12	-1%	24%	-6%	17%	/	/	/	/	/
C=CCNC(=S)N1CCN(Cc2ccc3c(c2)OCO3)CC1	-98*	-9%	?	7.1µM*	?	-26%	6%	-8%	9%	-6%
COc1ccc2cc3cc(C(=O)NCCN4CCc5ccccc5C4)oc3nc2c1	/	-11%	?	18µM*	3.3µM*	75%	-14%	-1%	-2%	4%
C/C(CC(=O)Nc1ccc(Cl)c(Cl)c1)=N\NC(N)=S	36	5%	6%	10µM*	13µM*	2%	-5%	-3%	-2%	3%
COc1ccc(NS(=O)(=O)c2c(C)cc(C)cc2C)cn1	-19	-21%	12%	?	14%	-13%[38.3 µM]	1%	-17%	-20%	-20%
CC(C)C1Cc2c(sc3ncnc(NN)c23)CO1 (centres undefined)	?	17%	?	5%	?	/	/	/	/	/
O=C(CN1CCOCC1)Nc1ccccc1Sc1ccccc1	-14	5%	-16%	2%	-15%	/	/	/	/	/
Cn1c(=O)c2c([nH]c(=S)n2CCCc2ccccc2)n(C)c1=O	4	-14%	?	10µM*	37%	-20%[10.4 µM]	4%	6%	-17%	16%
COC(=O)c1sc(NC(=S)NNC(=O)c2c(Br)c(C)nn2C)c(C(=O)OC)c1C	?	-2%	?	?	-17%	/	/	/	/	/
OC(COC(c1ccc(F)cc1)c1ccc(F)cc1)CN1CCCC(C(F)(F)F)C1 (centres undefined)	?	-20%	?	14µM*	-85%	?	-3%	2%	4%	-5%
[N-]=C=C1C(=O)NC(=O)C([n+]2ccc(-c3ccncc3)cc2)C1c1ccccc1C(F)(F)F (centres undefined)	-22	?	5%	14µM*	-1%	9%[38.3 µM]	?	?	?	6.5µM*
CCCN1CCN(CCCNC(=O)Cn2nc(C)n3c(cc4cc(F)ccc43)c2=O)CC1	-4	-2%	28%	2%	36%	/	/	/	/	/
c1ccc2c(c1)CC1(CCCCC1)n1nnnc1-2	?	1%	-24%	-2%	-10%	/	/	/	/	/
O=[N+]([O-])c1ccc(O)c(/C=N/Nc2ccccn2)c1	-102*	-6%	?	5µM*	2.9µM*	?	20µM*	?	4%	-28%
Cc1nn(-c2ccccc2)c(C)c1/C=N/Nc1nc2ccccc2[nH]1	?	-6%	?	20µM*	0.59µM*	14µM*	25µM*	8%	0%	-16%
COC(=O)/C=C1\S/C(=N\N=C\CC(=O)OC)NC1=O	25	-8%	-2%	16µM*	-20%	19%	14%	-6%	3%	-11%
CCCn1nnc(NC(=S)NC(=O)c2cccs2)n1	-10	-34%	-79%	5µM*	40%	?	-2%	8%	5%	13%
Cc1ccc(NC(=O)Cn2ccn(Cc3ccc(Cl)cc3)c(=O)c2=O)cc1C	-12	3%	/	/	/	/	/	/	/	/
Cc1c(C#N)c(O)n(CCO)c(=O)c1N=Nc1ccc2c(c1)COC2=O	4	0%	8%	20µM*	22%	?	-5%	?	-28%	-21%
Oc1c(C(c2ccccc2)N2CCCCC2)ccc2ccccc12 (centres undefined)	5	/	/	/	/	/	/	/	/	/
CN(C)C(=S)NC(=O)c1cccc(Cl)c1	19	17%	-8%	16µM*	9%	7.1µM*	15%	-5%	10%	-6%
SMILES	HCMV inh	Sm TGR block	Pf growth 96h	Giardia FBPA inh-1	Pf growth 48h	Giardia growth	Mammal cell tox	Giardia FBPA inh-2	Rabbit aldolase	GAPDH coupling
O=c1cc(-c2cccc(F)c2)[nH]c2cc(F)ccc12	/	/	/	-1%[89.2 µM]	/	/	/	/	/	/
O=C(O)c1ncn(Cc2ccccc2)c1C(=O)O	-12	9%	/	7.9µM*	9%	?	-4%	7%	3%	6%
CN(CCOc1ccccc1)CC(=O)Nc1ccc(S(=O)(=O)N2CCCC2)cc1	-14	-8%	?	16µM*	-37%	?	1%	8%	12%	2%
COC(=O)c1cccc(NC(=O)/C=C/c2cccc([N+](=O)[O-])c2)c1	-2	10%	346%	2%	74%	/	/	/	/	/
O=C(NCc1ccco1)c1ccc(COc2ccccc2[N+](=O)[O-])o1	4	-12%	?	/	-7%	/	/	/	/	/
O=C(N/N=C/c1ccncc1)c1nc2ccccc2c(=O)[nH]1	11	0%	57%	11µM*	51%	11%	24%	-9%	-17%	0%
O=C(O)c1ccc[nH]c1=S	7	40%	9%	4.5µM*	3%	27%[38.3 µM]	-7%	2%	0%	9%
C=CCc1cc(OC)ccc1OCCCCn1cncn1	55	?	?	32µM*	13%	?	12%	1%	13%	-7%
COc1ccc(Cc2c(O)[nH]c(=S)[nH]c2=O)cc1	77	2%	0.37µM*	25µM*	4%	-13%[10.4 µM]	15%	-6%	11%	11%
Cc1[nH]n(-c2ccccc2)c(=O)c1N=Nc1ccc(C(=O)O)cc1	8	-33%	4%	-25%	5%	/	/	/	/	/
O=C(O)COc1ccc(Br)cc1/C=N\Nc1ccccn1	/	-7%	?	11µM*	-5%	-20%	-7%	4%	10%	15%
CCOc1ccccc1NC(=O)CN1C(=O)COc2ccc(S(=O)(=O)NC3CCCC3)cc21	-2	-10%	/	/	/	/	/	/	/	/
O=C(NC(=S)Nc1ccccc1[N+](=O)[O-])c1cncc(Br)c1	-16	20µM*	2.6µM*	7.9µM*	8%	11µM*	-4%	6%	5%	9%

Screening data deposited in PubChem by National Center for Advancing Translational Sciences (NCATS).
